Experimental data published in PubChem BioAssay (Tox21).
Results filed as inconclusive are left out. Activity calls are given as the source filed them. Unless noted, calls follow the shape of the full dose curve.

Experiments:
[1] = Nuclear factor erythroid 2-related factor 2/antioxidant responsive element (Nrf2/ARE) small molecule agonists: qHTS cell viability counter screen in human keratinocytes (AID 1919968; active = well fitted curve in the direction sought with a large enough effect in the repeat runs; an effect the other way counts as inactive or inconclusive; also: nearly all actives have a fitted effect of over 55% in size)
Summary of the method: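 Parallel cytotoxicity read: KeratinoSens HaCaT cells, compound treatment 23 h, viability by CellTiter-Fluor fluorescence 1 h post-reagent.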

[2] = Nuclear factor erythroid 2-related factor 2/antioxidant responsive element (Nrf2/ARE) small molecule agonists: luciferase reporter gene qHTS assay in human keratinocytes (AID 1919969); also: nearly all actives have a fitted effect of over 35% in size; also: potency is read from the fitted curve at half-maximal effect
[3] = target: Gonadotropin-releasing hormone receptor (Homo sapiens) (UniProt P30968); experiment: Human gonadotropin-releasing hormone receptor (GnRHR) small molecule agonists, calcium flux assay in GnRHR-HEK293 cells (AID 1920063); also: nearly all actives have a fitted effect of over 35% in size
Sequence of Gonadotropin-releasing hormone receptor (Homo sapiens) (P30968 whole entry, looked up): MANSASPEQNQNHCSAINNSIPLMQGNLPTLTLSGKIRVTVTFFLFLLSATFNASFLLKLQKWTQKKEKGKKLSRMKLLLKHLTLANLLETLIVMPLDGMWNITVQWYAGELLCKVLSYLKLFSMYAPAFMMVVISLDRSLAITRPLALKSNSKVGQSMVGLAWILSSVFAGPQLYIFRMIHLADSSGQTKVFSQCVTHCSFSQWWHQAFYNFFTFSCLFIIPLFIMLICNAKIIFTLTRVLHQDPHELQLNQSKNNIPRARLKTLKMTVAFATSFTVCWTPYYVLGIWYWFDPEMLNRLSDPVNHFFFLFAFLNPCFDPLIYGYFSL
Summary of the method: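 Calcium flux, agonist mode, human GnRHR stably integrated in HEK293; dye 1 h at 37 C before compound; Ex/Em=480/540 kinetic read, 3 min; 15 concentrations, triplicate.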

[4] = target: KiSS-1 receptor (Homo sapiens) (UniProt Q969F8); experiment: Human kisspeptin (KISS1R) small molecule agonists, calcium flux assay in KISS1R-HEK293 cells (AID 1920064; active = well fitted curve in the direction sought with a large enough effect in the repeat runs; an effect the other way counts as inactive or inconclusive)
Sequence of KiSS-1 receptor (Homo sapiens) (Q969F8 whole entry, looked up): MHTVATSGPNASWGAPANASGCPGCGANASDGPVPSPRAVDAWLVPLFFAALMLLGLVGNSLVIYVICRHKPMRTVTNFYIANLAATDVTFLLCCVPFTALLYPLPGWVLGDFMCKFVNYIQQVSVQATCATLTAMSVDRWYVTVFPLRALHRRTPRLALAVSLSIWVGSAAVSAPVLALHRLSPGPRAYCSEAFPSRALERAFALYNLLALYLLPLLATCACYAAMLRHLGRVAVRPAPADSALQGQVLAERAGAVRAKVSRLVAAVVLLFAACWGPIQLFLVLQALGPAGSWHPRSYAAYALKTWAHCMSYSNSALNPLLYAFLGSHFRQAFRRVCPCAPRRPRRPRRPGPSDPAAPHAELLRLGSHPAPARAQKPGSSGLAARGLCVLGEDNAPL
Summary of the method: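 Triplicate 15-concentration series were applied to dye-loaded human KISS1R HEK293 cells, and agonist-evoked calcium fluorescence was captured for 3 min.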

[5] = G protein-coupled receptor (GPCR) small molecule agonists, calcium flux assay: HEK293 wild type cell line counter screen (AID 1920065)
Summary of the method: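 Non-specific calcium responders were flagged by adding DMSO-dissolved compounds to dye-loaded cells and reading 480/540 nm fluorescence each second for 3 min; ATP served as positive control.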

[6] = p53 small molecule agonists, cell-based qHTS assay with human liver microsomes (AID 1963577)
Summary of the method: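 p53RE-bla cells, 4,000/well, compound added after 5 h, with human liver microsomes 0.5 mg/mL and NADPH 0.5 mg/mL final; 16 h at 37 C, then LiveBLAzer 2 h RT, fluorescence.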

[7] = p53 small molecule agonists, cell-based qHTS assay with rat liver microsomes (AID 1963578)
Summary of the method: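 p53RE-bla cells, 4,000/well, pre-incubated 5 h, then given compounds plus rat liver microsomes (0.5 mg/mL final) and NADPH (0.5 mg/mL final). Incubation 16 h at 37 C; beta-lactamase reporter read by LiveBLAzer fluorescence after 2 h at room temperature.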

[8] = p53 small molecule agonists, cell-based qHTS assay with human liver microsomes: qHTS cell viability counter screen (AID 1963579); also: nearly all actives have a fitted effect of over 45% in size
Summary of the method: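 p53RE-bla cells, 4,000/well, dosed 5 hours after plating, with human liver microsomes (0.5 mg/mL final) plus NADPH (0.5 mg/mL final), 16 hours at 37 C. Viability read as CellTiter-Glo luminescence after 30 min at room temperature.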

[9] = p53 small molecule agonists, cell-based qHTS assay with rat liver microsomes: qHTS cell viability counter screen (AID 1963580); also: nearly all actives have a fitted effect of over 45% in size
Summary of the method: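 Cytotoxicity counter screen: intracellular ATP read by CellTiter-Glo luminescence in the p53 reporter wells. HCT-116 p53RE-bla cells were treated for 16 h at 37 C alongside rat liver microsomes and NADPH, each 0.5 mg/mL final.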

[10] = p53 small molecule agonists, cell-based qHTS assay: qHTS cell viability counter screen (AID 1963581); also: nearly all actives have a fitted effect of over 45% in size
Summary of the method: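 Multiplexed with the reporter read, a CellTiter-Glo step (30 min, room temperature) gauges ATP-based viability of HCT-116 p53RE-bla cells after 16 h compound incubation at 37 C.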

[11] = p53 small molecule agonists, cell-based qHTS assay (AID 1963582; active = well fitted activation curve with a large enough effect in the signal ratio in the repeat runs, not every such curve was filed as active; the % refers to the signal ratio)
Summary of the method: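 Beta-lactamase reporter cells (p53RE-bla) treated with compounds for 16 h at 37 C; FRET substrate, 2 h, room temperature; fluorescence intensity.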

[12] = target: 5-hydroxytryptamine receptor 2A (Homo sapiens) (UniProt P28223); experiment: 5-hydroxytryptamine receptor 2A (HTR2A) small molecule antagonists, cell-based qHTS assay (AID 1963586); also: nearly all actives have a fitted effect of over 45% in size; also: potency is read from the fitted curve at half-maximal effect
Sequence of 5-hydroxytryptamine receptor 2A (Homo sapiens) (P28223 whole entry, looked up): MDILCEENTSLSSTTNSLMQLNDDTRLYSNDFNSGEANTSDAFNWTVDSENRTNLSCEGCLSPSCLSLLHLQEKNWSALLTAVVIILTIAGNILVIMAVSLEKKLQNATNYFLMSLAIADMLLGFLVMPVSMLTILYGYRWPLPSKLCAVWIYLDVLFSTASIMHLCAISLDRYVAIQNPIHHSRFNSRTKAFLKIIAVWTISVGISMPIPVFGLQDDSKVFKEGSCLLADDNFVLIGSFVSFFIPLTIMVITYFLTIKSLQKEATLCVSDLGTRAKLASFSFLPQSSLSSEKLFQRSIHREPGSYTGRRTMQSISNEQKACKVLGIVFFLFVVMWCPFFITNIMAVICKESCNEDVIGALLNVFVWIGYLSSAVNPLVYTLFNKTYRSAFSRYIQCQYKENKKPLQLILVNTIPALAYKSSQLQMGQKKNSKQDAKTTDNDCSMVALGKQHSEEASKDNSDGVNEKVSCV
Summary of the method: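 CHO cells stably expressing human HTR2A were plated for 18 h at 37 C, then loaded with calcium dye for 1 h. Compounds were preincubated 5 min at room temperature before DOI (4 nM solution) was added. Kinetic fluorescence was read for 3 min.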

[13] = target: 5-hydroxytryptamine receptor 2A (Homo sapiens) (UniProt P28223); experiment: 5-hydroxytryptamine receptor 2A (HTR2A) small molecule agonists, cell-based qHTS assay (AID 1963587); also: nearly all actives have a fitted effect of over 30% in size; also: potency is read from the fitted curve at half-maximal effect
Summary of the method: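 Kinetic calcium-flux fluorescence (2 min, 1 sec intervals) after compound addition in agonist mode. HTR2A-CHO cells were cultured 18 h, then dye-loaded 1 h at 37 C.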

[14] = cAMP Responsive Elements (CRE) small molecule antagonists, cell-based qHTS assay (AID 1963591; active = well fitted inhibition curve with a large enough effect in the signal ratio in the repeat runs, not every such curve was filed as active; the % refers to the signal ratio)
Summary of the method: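 Fluorescence intensity from cleaved LiveBLAzer B/G substrate (2 h, room temperature) quantified CRE-bla activity in HEK 293T cells exposed 3 h to compound with 0.25 uM final NKH477.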

[15] = target: Beta-2 adrenergic receptor (Homo sapiens) (UniProt P07550); experiment: Adrenergic beta2 receptor (ADRB2) small molecule antagonists, cell-based qHTS assay (AID 1963592); also: nearly all actives have a fitted effect of over 50% in size; also: potency is read from the fitted curve at half-maximal effect
Sequence of Beta-2 adrenergic receptor (Homo sapiens) (P07550 whole entry, looked up): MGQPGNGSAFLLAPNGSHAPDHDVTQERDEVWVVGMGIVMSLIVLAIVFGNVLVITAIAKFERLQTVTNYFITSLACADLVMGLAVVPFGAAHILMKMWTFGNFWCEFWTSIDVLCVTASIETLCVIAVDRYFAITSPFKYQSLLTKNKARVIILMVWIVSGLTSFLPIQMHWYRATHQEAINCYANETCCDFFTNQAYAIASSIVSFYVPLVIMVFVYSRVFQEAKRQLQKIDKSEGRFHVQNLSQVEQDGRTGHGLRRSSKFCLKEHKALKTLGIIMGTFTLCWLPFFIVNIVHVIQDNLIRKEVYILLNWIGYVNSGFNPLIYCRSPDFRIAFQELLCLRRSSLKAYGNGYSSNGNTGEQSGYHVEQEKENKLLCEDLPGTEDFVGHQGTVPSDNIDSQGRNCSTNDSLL
Summary of the method: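 Assay format: CHO-ADRB2 cells, 18-20hr seeding at 37C/5% CO2, then compound plus 1nM isoproterenol agonist mix for 0.5hr RT. Homogeneous time-resolved fluorescence cAMP detection after 1hr, expressed as 665/615 nm ratio.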

[16] = target: D(2) dopamine receptor (Homo sapiens) (UniProt P14416); experiment: Dopamine D2 receptor (DRD2) small molecule agonists, cell-based qHTS assay (AID 1963594); also: nearly all actives have a fitted effect of over 35% in size
Sequence of D(2) dopamine receptor (Homo sapiens) (P14416 whole entry, looked up): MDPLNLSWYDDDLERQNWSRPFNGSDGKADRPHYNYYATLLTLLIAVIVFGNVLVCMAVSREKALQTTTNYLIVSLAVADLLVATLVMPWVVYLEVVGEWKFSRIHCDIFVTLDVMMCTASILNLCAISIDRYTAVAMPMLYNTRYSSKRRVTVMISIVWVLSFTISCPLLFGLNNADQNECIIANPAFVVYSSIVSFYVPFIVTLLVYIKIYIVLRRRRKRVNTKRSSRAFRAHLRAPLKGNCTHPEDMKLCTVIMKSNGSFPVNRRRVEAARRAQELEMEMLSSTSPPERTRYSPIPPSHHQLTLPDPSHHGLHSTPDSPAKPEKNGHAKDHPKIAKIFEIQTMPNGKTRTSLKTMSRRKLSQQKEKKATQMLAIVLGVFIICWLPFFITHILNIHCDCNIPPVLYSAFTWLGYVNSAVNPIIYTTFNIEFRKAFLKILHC
Summary of the method: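 cAMP accumulation in DRD2-HEK293 cells measured by HTRF after 1 h detection; compounds added 10 min before NKH477 (200nM […]) forskolin-analogue stimulation, 30 min at room temperature, with Ro20-1724 present at 0.1 mM final.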

[17] = target: Muscarinic acetylcholine receptor M1 (Homo sapiens) (UniProt P11229); experiment: Cholinergic receptor muscarinic 1 (CHRM1) small molecule antagonists, cell-based qHTS assay (AID 1963588); also: nearly all actives have a fitted effect of over 40% in size; also: potency is read from the fitted curve at half-maximal effect
Sequence of Muscarinic acetylcholine receptor M1 (Homo sapiens) (P11229 whole entry, looked up): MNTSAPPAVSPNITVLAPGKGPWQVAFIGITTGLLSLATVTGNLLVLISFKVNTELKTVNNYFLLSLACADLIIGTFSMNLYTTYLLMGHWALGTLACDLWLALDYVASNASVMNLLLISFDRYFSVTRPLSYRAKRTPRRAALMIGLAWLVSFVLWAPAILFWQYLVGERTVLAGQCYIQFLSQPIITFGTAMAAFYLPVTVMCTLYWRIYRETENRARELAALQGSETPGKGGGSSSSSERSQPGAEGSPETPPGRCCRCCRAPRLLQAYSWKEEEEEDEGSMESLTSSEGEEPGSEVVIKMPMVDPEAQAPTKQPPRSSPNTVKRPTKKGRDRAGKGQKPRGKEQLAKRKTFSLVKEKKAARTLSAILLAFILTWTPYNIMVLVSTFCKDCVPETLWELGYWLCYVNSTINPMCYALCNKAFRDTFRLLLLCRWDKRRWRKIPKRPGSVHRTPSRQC
Summary of the method: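 Compounds were tested at 15 concentrations in three independent runs. Dye-loaded CHRM1-CHO cells were exposed 5 min at room temperature before stimulation by acetylcholine added at 50nM. Intracellular calcium was read kinetically on FDSS for 3 min.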

[18] = target: Muscarinic acetylcholine receptor M1 (Homo sapiens) (UniProt P11229); experiment: Cholinergic receptor muscarinic 1 (CHRM1) small molecule agonists, cell-based qHTS assay (AID 1963589); also: nearly all actives have a fitted effect of over 35% in size
Summary of the method: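 qHTS, 15-point titration, 3 independent runs: compounds pin-transferred onto dye-loaded CHRM1-CHO cells (human M1), calcium fluorescence followed every second to detect agonism.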

[19] = cAMP Responsive Elements (CRE) small molecule agonists, cell-based qHTS assay (AID 1963590)
Summary of the method: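 Quantitative HTS for CRE agonists: HEK 293T CRE-bla cells, overnight plating, 3 h compound incubation at 37 C/5% CO2, then 2 h room-temperature LiveBLAzer B/G FRET substrate loading.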

[20] = target: D(2) dopamine receptor (Homo sapiens) (UniProt P14416); experiment: Dopamine D2 receptor (DRD2) small molecule antagonists, cell-based qHTS assay (AID 1963595; active = well fitted inhibition curve with a large enough effect in the signal ratio in the repeat runs, with a control signal flat; the % refers to the signal ratio)
Summary of the method: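 HEK293 cells stably expressing DRD2 were preincubated with 0.1 mM Ro20-1724, then with compound for 10 min at room temperature. Cells were stimulated with 200 nM NKH477 plus 12 nM quinpirole for 30 min, and cAMP was read by HTRF.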

Measured: Potency

CCCCc1ccc(O)cc1
not listed: [17] | [18] | [19] | [20]
inactive: all other assays above

CNC(C)Cc1ccc2c(c1)OCO2 (stereo unspecified)
active: [2] 84.3 µM | [12] 1.03 µM | [13] 0.602 µM
not listed: [15]
inactive: all other assays above

O=CNC(N1CCN(C(NC=O)C(Cl)(Cl)Cl)CC1)C(Cl)(Cl)Cl (stereo unspecified)
not listed: [14] | [17] | [19]
inactive: all other assays above

CN(C)c1ccc(N=Nc2ccccc2)cc1
active: [2] 3.07 µM
not listed: [19]
inactive: all other assays above

BrCCCCBr
not listed: [13] | [14]
inactive: all other assays above

COc1ccc2c(c1OC)C(=O)O[C@H]2[C@@H]1c2cc3c(cc2CCN1C)OCO3
not listed: [16] | [17]
inactive: all other assays above

CC(C)NCC(O)c1ccc([N+](=O)[O-])cc1 (stereo unspecified)
active: [15] 5.96 µM
not listed: [16]
inactive: all other assays above

COC(=O)C(c1ccccc1)C1CCCCN1 (stereo unspecified)
active: [17] 26.6 µM
not listed: [13]
inactive: all other assays above

CC1(C)[C@H](/C=C2\CCSC2=O)[C@@H]1C(=O)OCc1coc(Cc2ccccc2)c1
active: [2] 61.1 µM | [12] 2.65 µM
not listed: [14] | [19]
inactive: all other assays above

CN1CCc2cc(Cl)c(O)cc2[C@H]2c3ccccc3CC[C@@H]21
active: [12] 0.0326 µM
not listed: [15] | [16] | [18] | [19] | [20]
inactive: all other assays above

CC(=O)OC1(c2ccccc2)CCN(CCc2ccccc2)CC1
active: [12] 9.65 µM
not listed: [13] | [16] | [19]
inactive: all other assays above

CCc1cc(OC)c(C[C@H](C)N)cc1OC
not listed: [13] | [14] | [15] | [16]
inactive: all other assays above
